# Screens: PubChem BioAssay, several laboratories
# GLD-1 TGE inh = GLD-1/TGE RNA complex disruptors, primary screen, biochemical, fluorescence polarization. Female germline-specific tumor suppressor gld-1 (Caenorhabditis elegans), Q17339. hit rate 0.44% among 320,000. inhibition, % at 5.96 µM. purified GLD-1 + fluorescein TGE RNA;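 active means percent inhibition above a per-plate cutoff, the plate mean of test compounds plus 3 SD, cut at about 30% in these data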;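 further: 0% = DMSO wells with GLD-1 and probe and 100% = wells lacking GLD-1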
# Target sequence (Q17339 whole entry, looked up): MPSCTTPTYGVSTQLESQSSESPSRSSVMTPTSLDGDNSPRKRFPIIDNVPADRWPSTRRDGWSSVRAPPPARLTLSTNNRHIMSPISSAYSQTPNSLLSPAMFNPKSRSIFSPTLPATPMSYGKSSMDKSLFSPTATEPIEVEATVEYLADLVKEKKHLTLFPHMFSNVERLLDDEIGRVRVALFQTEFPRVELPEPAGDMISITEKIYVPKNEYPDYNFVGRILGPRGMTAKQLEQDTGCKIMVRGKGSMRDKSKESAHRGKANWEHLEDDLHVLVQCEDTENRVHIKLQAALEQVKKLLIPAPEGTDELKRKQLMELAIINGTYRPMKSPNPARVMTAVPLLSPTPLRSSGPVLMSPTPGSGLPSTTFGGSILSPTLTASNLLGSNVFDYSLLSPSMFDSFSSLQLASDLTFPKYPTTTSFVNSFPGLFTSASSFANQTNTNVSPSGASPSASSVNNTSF
# Bcl-xL primary = inhibitors of human Bcl-xL, primary screen, biochemical, fluorescence polarization, HTS. hit rate 0.7% among 320,000. AID 2129, 2009. inhibition, % at 10.9 µM. GST-Bcl-xL / FITC-Bim BH3 peptide fluorescence polarization;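 active means inhibition above the mean of all tested compounds plus 3 SD, cutoff set per campaign, cut at about 30% in these data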;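 further: 0% = DMSO wells and 100% = unlabeled Bim-BH3 peptide competitor; inhibitors lower millipolarization by displacing the labeled peptide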
# Mcl1-Bid inh = Mcl-1/Bid binding inhibitors, primary screen, biochemical, TR-FRET, 1536-well; Induced myeloid leukemia cell differentiation protein Mcl-1 (Homo sapiens), Q07820; TR-FRET Mcl-1/Bid-Dy647 peptide binding; inhibition, % at 21.7 µM; hit rate 0.97% among 220,000; AID 1021, 2008;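 active means compounds that cut the binding signal by more than half at the single screening dose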;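 further: His-tagged Mcl-1 with europium anti-His antibody binding Bid BH3 peptide; 0% = Mcl-1 plus peptide wells and 100% = peptide-only wells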
# MCL1-BIM inh = inhibitors of MCL1 binding to BIM-BH3, primary screen, biochemical, fluorescence polarization; Induced myeloid leukemia cell differentiation protein Mcl-1 (Homo sapiens), Q07820; GST-MCL1 / FITC-Bim-BH3 fluorescence polarization; inhibition, % at 10.9 µM; hit rate 0.68% among 320,000; AID 2057, 2009;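 active means inhibition above the mean inhibition of all tested compounds plus 3 SD, set per campaign, cut at about 40% in these data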;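 further: 0% = DMSO wells and 100% = unlabeled Bim-BH3 peptide control; higher means more loss of mP so more displacement of Bim peptide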
# Mcl1 Noxa PPI = Mcl-1/Noxa binding inhibitors, primary screen, biochemical, TR-FRET, 1536-well | Induced myeloid leukemia cell differentiation protein Mcl-1 (Homo sapiens), Q07820 | hit rate 1.5% among 220,000 | TR-FRET Mcl-1/Noxa peptide binding, 2 h | AID 1022, 2008 | inhibition, % at 21.7 µM;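 active means compounds that cut the protein-peptide binding signal by more than 50% relative to plate controls in a single-dose test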;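 further: His-tagged Mcl-1 with rhodamine Noxa BH3 peptide and terbium anti-His antibody; 0% = Mcl-1 plus Noxa peptide wells and 100% = peptide-only wells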
# Mcl-1 Bim block = inhibitors of Bim peptide binding to Mcl-1, primary screen, biochemical, bead-based flow cytometry, multiplex | inhibition, % at 10 µM | hit rate 0.1% among 190,000 | Bim peptide-Mcl-1 binding | Induced myeloid leukemia cell differentiation protein Mcl-1 (Homo sapiens), Q07820; in the data active means inhibition above about 40%;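 further: 0% = no compound tracer wells and 100% = peptide blocker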
# The depositor's hits bear a star; / = no result shown. Compounds with a hit are over-represented: about 2.3% of the library has one in this group of screens.
SMILES,GLD-1 TGE inh,Bcl-xL primary,Mcl1-Bid inh,MCL1-BIM inh,Mcl1 Noxa PPI,Mcl-1 Bim block
CC(Cc1ccc(O)c(O)c1)C(C)Cc1ccc(O)c(O)c1 (centres undefined),15,31*,/,38,/,/
COc1cc(/C=N/NC(=O)CSc2cc(C)c(Br)cc2C)ccc1O,0,6,-18,6,22,2
COc1ccccc1C1CC(c2ccccc2)Nc2ncnn21 (centres undefined),-4,5,97*,2,14,-4
N#CCc1cc2ccc3cccc4ccc(c1)c2c34,4,5,-3,8,16,/
O=C(NCC1CCCO1)C1CCN(S(=O)(=O)Cc2ccccc2)CC1 (centres undefined),151*,2,-4,-1,12,4
COc1ccc2oc(=O)c(C(=O)Nc3ccccc3O)cc2c1,4,11,-9,2,26,/
CC1=C/C(=C(/c2cc(C)c(O)c(Br)c2)c2ccccc2S(=O)(=O)O)C=C(Br)C1=O,19,41*,/,43*,/,/
N#CC(C(=O)Nc1cccc(Cl)c1)=C1Nc2ccccc2N1,4,4,-20,6,27,0
O=C(N/C=C/c1ccco1)NCc1ccccc1,-2,7,-65,19,64*,0
O=C1OCc2cccc([N+](=O)[O-])c21,7,0,3,0,0,-1
O=C1C(C=Nc2ccccc2O)=C(O)c2ccccc21,5,8,-33,6,-5,-3
COc1ccc(C(CNC(=O)c2[nH]c(C)c(C(C)=O)c2C)N2CCOCC2)cc1 (centres undefined),-2,1,/,0,/,/
CC1(C)CC=C(NNC(=O)c2cccnc2)C(=O)C1,67*,14,-45,16,4,-2
CCCCC1C2=C(CC(C)(C)CC2=O)OC2=C1C(=O)CC(C)(C)C2,1,3,1,4,6,-1
O=C(/C=C/c1cccs1)Nc1scc(-c2ccccc2)c1C(=O)O,/,/,93*,/,46,-2
COc1cc(C[C@@H](C)[C@@H](C)Cc2ccc(O)c(OC)c2)ccc1O,11,/,/,/,/,/
COc1ccc(-c2nn(CCC(=O)O)cc2/C=C2\SC(N)=NC2=O)cc1,-5,1,-35,9,67*,-2
Cc1cc(SCC(=O)OC(C)C(=O)N(C)c2ccccc2)nc2ccccc12 (centres undefined),1,7,/,1,/,/
CC(C)Oc1cc(C(=O)NC2CCCCC2)c2ccccc2n1,1,-2,/,0,/,/
Nc1ccc(Br)c2c1C(=O)c1ccccc1C2=O,16,46*,-5,40*,36,1
CN(C)S(=O)(=O)c1ccc(NC(=O)CCCNC(=O)c2ccc(Cl)cc2)cc1,3,-4,/,-2,/,/
CCOc1ccc(N2Nc3n[nH]c(N)c3N2)cc1,1,3,-28,0,1,0
Cc1cccc(N(CC(=O)Nc2c(C)n(C)n(-c3ccccc3)c2=O)S(C)(=O)=O)c1,2,7,99*,2,4,-2
CCCCc1ccc(N/C(N)=N/c2nc(C)cc(C)n2)cc1,-5,4,-5,3,14,/
Cc1cc(OCC(=O)Nc2ccc(N3CCN(C(=O)c4ccco4)CC3)cc2)cc(C)c1Cl,-3,3,57*,3,15,0
SMILES,GLD-1 TGE inh,Bcl-xL primary,Mcl1-Bid inh,MCL1-BIM inh,Mcl1 Noxa PPI,Mcl-1 Bim block
CCCCNC(=O)Nc1nnc(-c2ccccc2)o1,2,2,59*,8,10,2
O=c1c(=NNc2ccccc2Cl)c(=O)c2ccccc12,/,/,57*,/,33,-3
CCc1ccc(OCCCOc2ccc(C=O)cc2)cc1,-5,3,49,-5,-14,-4
Cc1ccc(Nc2nc(=O)c3cccnc3s2)cc1,-8,3,-18,-2,-9,/
COc1ccc(S(=O)(=O)NCc2cccnc2)cc1C(=O)Nc1ccccc1,-4,-1,/,6,/,/
CC1Cc2ccccc2N1S(=O)(=O)c1cccc(C(=O)N2Cc3ccccc3CC2C(N)=O)c1 (centres undefined),-3,-1,/,-6,/,/
